RORg inh: blocks mouse ROR gamma transcriptional activity; P51450; 310,000 tested, 5.4% active; Drosophila S2 Gal4-RORgamma UAS-luciferase reporter, 20 h; AID 2551; Potency, µM (series often up to 53.6 µM), for inactives: top-dose activity change, negative = inhibition, most hits filed as inhibitors; also: % is scaled to controls: 0 for no effect and ±100 for the full control effect; nearly all actives have a fitted effect of over 60% in size
Target sequence (P51450 whole entry, looked up, the tested form may be a part): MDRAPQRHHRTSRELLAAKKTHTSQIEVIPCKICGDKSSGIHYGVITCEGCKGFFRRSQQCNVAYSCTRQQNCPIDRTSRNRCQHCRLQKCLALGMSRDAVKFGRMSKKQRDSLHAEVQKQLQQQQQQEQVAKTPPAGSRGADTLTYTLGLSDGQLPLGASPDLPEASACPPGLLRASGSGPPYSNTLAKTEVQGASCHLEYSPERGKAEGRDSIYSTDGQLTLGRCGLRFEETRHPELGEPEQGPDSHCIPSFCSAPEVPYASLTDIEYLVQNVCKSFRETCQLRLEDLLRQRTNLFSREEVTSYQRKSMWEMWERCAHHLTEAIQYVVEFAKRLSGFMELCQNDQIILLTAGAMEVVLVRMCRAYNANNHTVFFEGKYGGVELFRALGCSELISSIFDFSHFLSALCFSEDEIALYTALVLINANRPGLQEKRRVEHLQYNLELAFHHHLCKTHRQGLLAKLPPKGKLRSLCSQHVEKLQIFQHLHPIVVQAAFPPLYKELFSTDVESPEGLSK
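Drosophila S2 cells stably expressing Gal4-DBD/mouse RORγ fusion under metallothionein promoter plus UAS-luciferase; compound 1 h, then 700 uM CuSO4 induction for 20 h at ambient temperature; inhibition read as reduced luminescence.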
ATXN2 expr inh: ATXN2 expression inhibition; Potency, µM (top dose mostly 57 µM), for inactives: at the top dose activity change, negative = inhibition, most hits filed as inhibitors; HEK-293 ATXN2-luciferase reporter, luminescence, 24 h; AID 1745845; 360,000 tested, 0.72% active; also: % is scaled to controls: 0 for no effect and ±100 for the full control effect; nearly all actives have a fitted effect of over 55% in size
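qHTS (up to 57 uM final) was run with 24 h compound exposure of reporter cells at 37 °C. Each well was multiplexed: SteadyGlo luminescence measured ATXN2-luciferase expression after a fluorogenic Gly-Phe-AFC viability readout (25 uM final).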
TGFb inhibitor: inhibitors of TGF-b signaling | 410,000 tested, 1.2% active | HepG2 CAGA-GFP TGF-b/SMAD3 reporter, GFP fluorescence, 18 h; TGF-beta stimulated, 500 pg/mL final | Potency, µM (highest dose often 46.1 µM), for the others: top-dose activity, negative = inhibition, hits mostly inhibitors | AID 588855; also: % is scaled to controls: 0 for no effect and ±100 for the full control effect; nearly all actives have a fitted effect of over 65% in size
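Using HEPG2 CAGA-GFP reporter cells at 1000 cells/well, we pinned test compounds, stimulated with recombinant TGF-beta (500 pg/mL final) and measured total well GFP after 18 h.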
VP16 counter: counter-screen for ROR gamma inhibitors: Gal4-VP16 reporter; Drosophila S2 Gal4-VP16 UAS-luciferase, luminescence, 20 h; Potency, µM (highest dose often 53.6 µM), for inactives: at the highest dose activity, negative = inhibition, most hits filed as inhibitors; 310,000 tested, 3.5% active; AID 2546;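 also: Gal4-VP16 expression switched on by copper sulfate through the metallothionein promoter; % is scaled to controls: 0 for no effect and ±100 for the full control effect; nearly all actives have a fitted effect of over 50% in size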
S2 tox: viability counter-screen for ATXN expression inhibitors; S2 cells (HEK-293 line with an ATXN2-luciferase reporter) viability, CellTiter-Fluor protease fluorescence, 24 h; Potency, µM (titrated, usually from 56.7 µM), actives largely listed as cytotoxic; 400,000 tested, 0.49% active; also: nearly all actives have a fitted effect of over 40% in size
HepG2 tox: HepG2 cytotoxicity, counter-screen for TGF-b inhibitors | Potency, µM (highest dose often 46.1 µM), inactives show top-dose activity change, negative = cytotoxicity, usual class: cytotoxic | 410,000 tested, 0.76% active | HepG2 CAGA-GFP viability, ATP luminescence, 18 h
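HepG2 CAGA-GFP cells (1000/well, DMEM with 1% FBS) received compound, then TGF-beta at 500 pg/mL final, and were incubated 18 hours at 37 degrees C. Viability was read by CellTiter-Glo luminescence. Media-only wells were set as complete cell-killing and DMSO as no toxicity.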
Starred values were filed as active, the others as inactive; i = inactive; u = inconclusive; x = no result shown; ! = not active in a repeat; [ ] = remark or other dose. The list is not random: actives were taken first. Their share in the collection is about 6.1%. Calls follow the shape of the dose curve; as a rule, active = well fitted curve in the direction sought with a large enough effect; inconclusive = small, poorly fitted or top-dose-only effect, or another doubt; inactive = no such curve, though single readings can be large; an effect the other way counts as inactive or inconclusive. Potency is read from the fitted curve at half-maximal effect.

SMILES	RORg inh	ATXN2 expr inh	TGFb inhibitor	VP16 counter	S2 tox	HepG2 tox
Cc1nn(-c2ccccc2)c(N2CCCC2)c1/C=N/NC(=O)c1cc(-c2ccccc2)nc2ccccc12	14.8%	-11.3%	-18.8%	-18.6%	i	3.4%
COc1ccc(CCNc2ncnc3c2nnn3C)cc1OC	x	x	-6.5%	x	x	-1.1%
O=C(O)Cn1nnc(-c2ccc(OCc3cccc(C(F)(F)F)c3)cc2)n1	x	10.1%	-41.2%	x	i	-3.6%
CC1=C(C(=O)Nc2cc3cn[nH]c3cc2F)C(c2ccc(Cl)cc2F)N=C(c2ccnc(Cl)c2)N1 (centres undefined)	x	-0.5%	x	x	x	x
NC(=S)N/N=C1\CCOc2ccc(Cl)cc21	3.16µM*	x	8.91µM*	8.91µM*	x	-58.3%
CCCC(=O)NC(=S)NNC(=O)c1ccc([N+](=O)[O-])cc1	-11.1%[10 µM]	-20.7%	10.8%	-10.1%	i	1.5%
COc1ccc(Sc2cc(C(F)(F)F)nc(-c3ccccn3)n2)cc1	3.98µM*	x	-8.0%	11.2µM*	x	-2.3%
Cc1ccc(C)c(NC(=O)Cn2cc(S(=O)(=O)N3CCCC3)c(S(=O)(=O)N3CCCC3)c2)c1	x	7.5%	-12.5%	x	i	5.8%
O=C(Nc1ccc2c(c1)nc1n2CCOC1)c1ccco1	-44.8%	-3.6%	-11.6%	-7.5%	i	-1.7%
CC1(C)Cc2c(sc3ncnc(NNC(=S)NCc4ccccc4)c23)CO1	2.24µM*	x	u	3.16µM*	u	-14.7%
S=C(NCc1ccco1)Nc1ccccc1Cl	10µM*	x	-4.8%	16.4%	i	-2.2%
Cc1cc(N2CCCC2=O)cc(C)c1S(=O)(=O)NCCOc1ccc(C(C)(C)C)cc1	u	-12.7%	-4.8%	3.16µM*	i	-14.2%
CC(=O)Nc1nnc(C2=COCCO2)o1	2.0%	-1.3%	7.1%	0.4%	i	-8.1%
CCOC(=O)c1c(NC(=O)C2=C(C)NC(=S)NC2c2ccc(F)cc2)sc(C)c1C (centres undefined)	12.6µM*	0.0%	-26.2%	u	u	-17.6%
CC1CCCCN1S(=O)(=O)c1ccc(C(=O)Nc2nnc(-c3ccco3)o2)cc1 (centres undefined)	0.708µM*	u	u	0.631µM*	i	-41.9%
Cc1cccc(-c2n[nH]c(=S)n2/N=C/c2cccs2)c1	5.01µM*	x	17.0%	10µM*	i	-7.9%
Cc1ccc(S(=O)(=O)C(CNC(=O)C(=O)NCc2ccccc2C)c2cccs2)cc1 (centres undefined)	x	-15.6%	-16.1%	x	i	-14.0%
CCc1nnc(NC(=O)CSc2nnc(C)n2Cc2ccccc2)s1	11.4%	3.5%	-20.1%	-11.0%	i	14.8%
Cc1ccn2c(NC3CCCC3)c(-c3cccs3)nc2c1	10µM*	-5.0%	-10.2%	-29.4%	i	-5.4%
CCOc1ccc2nc3cc(N=Nc4ccc(N)nc4N)ccc3c(N)c2c1	x	u	u	x	x	14.1µM*
Cc1ccc(C(=O)NC(=S)NCc2cccnc2)cc1C	12.6µM*	-17.6%	-3.9%	u	i	-8.0%
CC(=O)C(/C=N/c1cc(-c2ccc(C)cc2)nn1-c1ccccc1)=C(\C)O	u	31.4%	-3.8%	22.4µM*	i	9.2%
CCNc1nc(NCc2ccco2)c2ccccc2n1	x	x	u	x	x	-7.8%
CC(C)c1ccccc1NC(=O)COC(=O)CCN1C(=O)/C(=C\C=C\c2ccccc2)SC1=S	2.51µM*	u	-2.1%	3.98µM*	u	3.5%
O=C(Nc1ccc(NC(=O)C2CCCCC2)cn1)c1ccco1	u	u	15.4%	8.91µM*	i	-21.8%
SMILES	RORg inh	ATXN2 expr inh	TGFb inhibitor	VP16 counter	S2 tox	HepG2 tox
COc1ccc(C2=NN(C(=O)CSc3nnc(-c4ccccc4F)o3)C(c3ccco3)C2)cc1 (centres undefined)	24.8%	0.2%	-17.0%	21.3%	i	-43.4%
Cc1ccc(C)c(-c2cc(C(=O)NNC(=S)NCC(C)C)c3ccccc3n2)c1	1.12µM*	-6.2%	-7.4%	u	i	-34.0%
Nc1ccc2c(c1)CN1C(=O)c3ccccc3C1=N2	x	12.6µM*	x	x	u	x
Cc1oc2c(c(=O)c1C)C(=O)CC(c1ccccc1)C2 (centres undefined)	-1.5%	-6.2%	14.1%	-11.3%	i	1.5%
CC(C)N(C)NC(=S)Nc1ccccc1	-42.2%[10 µM]	7.5%	-0.7%	u	i	2.4%
CS(=O)(=O)c1ncc(Cl)c(C(=O)Nc2ccc(N3CCOCC3)cc2)n1	3.16µM*	u	u	3.16µM*	x	-100.9%
COc1ccc(CNC(=O)c2cccc3c(-c4cccc(C(N)=O)c4)coc23)cc1OC	x	31.6µM*	-8.5%	x	17.8µM*	-30.6%
O=C(Nc1nnc(SCC(=O)N2CCOCC2)s1)c1ccccc1Cl	10µM*	-28.5%	6.3%	6.31µM*	i	-12.1%
C[N+]1(CC(=O)c2ccc(F)cc2)CCc2ccccc2C1 (centres undefined)	x	x	11.1%	x	x	3.6%
CCOc1ccc(OCCC(=O)OCC(=O)N2CCN(S(=O)(=O)c3ccc(Cl)cc3)CC2)cc1	11.2µM*	47.4%	u	17.8µM*	i	-7.7%
CCCCC(=O)NC(c1ccc(Cl)cc1)c1ccc2cccnc2c1O (centres undefined)	x	7.94µM*	u	x	i	-60.1%
O=C1N/C(=C/c2ccc(N3CCOCC3)o2)C(=O)N1c1ccccc1	5.62µM*	u	u	1.58µM*	u	-47.2%
COc1ccc2sc(N(CCCN(C)C)C(=O)c3ccc(S(=O)(=O)N4CCc5ccccc5C4)cc3)nc2c1	x	u	15.8µM*	x	u	-76.3%
O=C(N/N=C/C1CCCCC1)c1cc(Cl)ccc1O	12.6µM*	0.1%	-18.7%	-14.4%	i	-33.0%
CC(=O)NC(c1ccc([N+](=O)[O-])cc1)c1c(O)ccc2ccccc12 (centres undefined)	19.5%	0.6%	1.1%	-14.3%	i	-10.4%
O=C1C(Cl)=C(NCCc2ccccc2)C(=O)N1CCc1ccccc1	16.6%	14.9%	-10.0%	-10.2%	i	-15.9%
O=C(c1cc(-c2cccc(O)c2)on1)N1CCCCC1	0.708µM*	26.9%	u	-17.7%	i	-42.4%
CN(C)C(=O)c1ccc2c(c1)N(CC(=O)NCc1ccc(F)cc1)C(=O)C1CCCCN21 (centres undefined)	x	5.8%	0.2%	x	i	-0.1%
O=C(CN(c1cccc(C(F)(F)F)c1)S(=O)(=O)c1ccccc1)Nc1cccc(Cl)c1	x	u	u	x	u	-51.7%
S=C(NCc1ccccc1)NCc1ccc(Cl)cc1	u	-29.5%	u	u	i	-13.5%
